Measured values from ChEMBL document CHEMBL1157539, “Thousands of chemical starting points for antimalarial lead identification” (Nature, 2010).

Columns and labels:
Assay type in all cases: functional
Plasmodium falciparum [1] = assay: GSK_TCMDC: Inhibition of Plasmodium falciparum 3D7 in whole red blood cells, using parasite LDH activity as an index of growth. Test compounds present at 2uM
Plasmodium falciparum [2] = assay: GSK_TCMDC: Inhibition of Plasmodium falciparum Dd2 in whole red blood cells, using parasite LDH activity as an index of growth. Test compounds present at 2uM
HepG2 = assay: GSK_TCMDC: Percent inhibition of human HepG2 cell line. Test compounds present at 10uM.

| Compound | Inhibition (Plasmodium falciparum [1]) | Inhibition (Plasmodium falciparum [2]) | Inhibition (HepG2) |
| --- | --- | --- | --- |
| N#Cc1ccc(-c2ccc(C(=O)NCCCCN3CCC(c4cc(Br)c5c(c4OCC(N)=O)CCCC5)CC3)cc2)cc1 | 100% | 89% | 23% |
| c1ccc2[nH]c(-c3ccc(-c4ccc(CN5CCCCC5)cc4)s3)nc2c1 | 100% | 69% | 41% |
| Cc1nc(NCCCn2ccnc2)cc(-c2cncc(-c3ccc(OC(F)(F)F)cc3)c2)n1 | 99% | 11% | 2% |
| O=C(NCCN1CCC(c2ccncc2)CC1)c1cccc(Nc2nccc(Nc3ccc(Oc4ccccc4)cc3)n2)c1 | 100% | 91% | 60% |
| CCOC(=O)N/N=C/[C@H](CCc1ccccc1)NC(=O)[C@H](CC(C)C)NC(=O)c1cc2cccc(OC)c2o1 | 84% | 58% | 3% |
| O=C(C=Cc1ccc(Cl)c(Cl)c1)NC1CCN(CCc2ccccc2)CC1.O=C(O)C(F)(F)F | 97% | 13% | 6% |
| C=CCOC(=O)N1CCC(CNCc2ccc(-c3cccc(-c4nc5cccc(C)c5[nH]4)c3)cc2)C1.O=C(O)C(F)(F)F (configuration not stated) | 100% | 99% | 25% |
| COCc1ccccc1C(=O)NCCOc1cc(C)cc(C)c1 | 96% | 95% | 26% |
| Nc1cc(-c2ccc(-c3cccs3)s2)nc2ccccc12 | 100% | 50% | 32% |
| COc1ccc(CNc2nccc3ccc(-c4ccc5nccn5c4)cc23)cc1.O=C(O)C(F)(F)F | 95% | 47% | 17% |
| CN1CCN(CC(=O)Nc2cccc(-c3cccc(-c4nc5cc(C(F)(F)F)ccc5[nH]4)c3)c2)CC1 | 100% | 98% | 26% |
| CC(C)Cc1ccc(N2CCN(CCCCNC(=O)c3ccc(NC(=O)c4cc(C(F)(F)F)cc(C(F)(F)F)c4)cc3)CC2)cc1 | 100% | 100% | 15% |
| CN1CCN(c2ccc(Nc3c(C(N)=O)cnc4cc(-c5ccoc5)ccc34)cc2)CC1.Cl | 100% | 99% | 14% |
| Cc1cccn2c(=O)c3cc(C(=O)NCCN4CCOCC4)c(=N)n(CCc4ccccc4)c3nc12 | 100% | 85% | 13% |
| O=C(Cn1cnc2c(nnn2Cc2ccccc2F)c1=O)Nc1ccc2c(c1)OCCO2 | 86% | 1% | 0% |
| CCN(CC)CCCOc1ccc(Nc2nccc(-c3c(-c4cccc(NC(=O)c5c(F)cccc5F)c4)nn4ccccc34)n2)cc1F | 100% | 99% | 86% |
| NC(=O)c1sc(-n2cnc3ccccc32)cc1OCc1ccccc1[N+](=O)[O-] | 99% | 46% | 10% |
| O=C(NC1CC1)c1ccc(N2CCC(c3ccccc3)CC2)nc1.O=C(O)C(F)(F)F | 93% | 92% | 16% |
| c1ccc(COc2ccccc2COc2ccccc2-c2ccc3cccnc3n2)cc1 | 87% | 95% | 0% |
| CCOc1ccc(C(=O)Nc2cc(Cl)ccc2O)cc1Cl | 83% | 84% | 11% |
| CC(=O)N(C)c1ccc(C(=O)Nc2cccc(-c3cccc(-c4nc5cccc(C)c5[nH]4)c3)c2)cc1 | 89% | 30% | 11% |
| CN1CCN(CCCN(Cc2cccc(-c3ccc(CNC4CCCC4)cc3)c2)C(=O)CCC2CCCC2)CC1.O=C(O)C(F)(F)F | 97% | 84% | 16% |
| CCn1ncc(Cl)c1CN(C)S(=O)(=O)c1ccc(Br)cc1 | 90% | 70% | 9% |
| COc1ccc(CNCc2ccc(-c3cccc(-c4nc5cccc(C)c5[nH]4)c3)cc2)cc1.O=C(O)C(F)(F)F | 100% | 100% | 69% |
| Nc1nc(N)c2c(ccc3c2ccn3Cc2cc3c(cc2Cl)OCO3)n1 | 95% | 94% | 58% |
| CC(C)(CNCc1ccccc1)c1nc(-c2ccc(Cl)c(O)c2)c(-c2ccncc2)[nH]1.Cl | 100% | 99% | 77% |
| COc1cc(OC)cc(C(=O)Nc2nc(-c3ccccn3)cs2)c1 | 97% | 72% | 47% |

| Compound | Inhibition (Plasmodium falciparum [1]) | Inhibition (Plasmodium falciparum [2]) | Inhibition (HepG2) |
| --- | --- | --- | --- |
| CCc1c(CCNCCCCCCNCCc2ccc3c(c2C)OCO3)ccc2c1OCO2.Cl | 100% | 7% | 59% |
| Cc1cc(C)c(C(=O)Nc2n[nH]c3nnc(-c4cccc(F)c4F)cc23)c(C)c1 | 90% | 0% | 0% |
| COc1ccc2nccc([C@@H](O)CN3CCC(NS(=O)(=O)c4cc5c(cc4Cl)SCC(=O)N5)CC3)c2c1.O=C(O)C(=O)O | 88% | 0% | 5% |
| Cc1cc(NCC2CCN(CC3CCCCC3)C2)nc(Nc2ccc(Cl)cc2)n1 (configuration not stated) | 100% | 74% | 2% |
| NC(=O)c1cc2nc(Nc3ccc(F)cc3)nc(NC3CCC3)c2[nH]1.O=CO | 100% | 100% | 0% |
| COc1ccc(CNCc2ccc(-c3ccc(-c4nc5cccc(C)c5[nH]4)s3)cc2)cc1.O=C(O)C(F)(F)F | 100% | 89% | 54% |
| CCCc1cc(Cc2cnc(N)nc2N)cc(CCC)c1OCCCCCC(=O)OCC | 95% | 0% | 12% |
| CC[C@H]1CN(Cc2ccco2)CC[C@H]1CCCc1ccnc2ccc(O)cc12 | 93% | 14% | 31% |
| CCCC(CNCc1ccccc1)CNc1cc(=O)c2ccccc2[nH]1 (configuration not stated) | 86% | 21% | 2% |
| Cc1cc(N)c2cc(NC(=O)/C=C/c3ccccc3Cl)ccc2n1 | 100% | 98% | 81% |
| CC[C@H](C)CNC(=O)c1cncc(-c2cccc(CN(C)C3CCN(C)CC3)c2)c1.O=C(O)C(F)(F)F | 100% | 59% | 9% |
| O=C(Nc1ccc(-c2ccccc2)cc1)Nc1cccc(Cn2nc(Cl)c(N3CCCNCC3)cc2=O)c1.O=C(O)C(F)(F)F | 100% | 37% | 13% |
| COc1ccc(-c2cccc(NC(=O)c3cccs3)c2)cc1CN1CCCN(C)CC1.O=C(O)C(F)(F)F | 100% | 30% | 17% |
| Cc1ccc(O)cc1Nc1ccnc2cc(-c3ccccc3)ccc12.Cl | 100% | 99% | 45% |
| COc1ccc2nccc([C@@H](O)CN3CCC(NCc4ccc5c(c4)N(C)C(=O)CO5)CC3)c2c1.O=C(O)C(=O)O | 100% | 95% | 0% |
| COc1ccc(C23Oc4cc(OC)cc(OC)c4C2(O)C2(CC3c3ccccc3)SCCCS2)cc1 (configuration not stated) | 96% | 97% | 39% |
| O=[N+]([O-])c1ccc(/C=N/Nc2cc(-c3ccccc3)nc3ccccc23)o1 | 93% | 49% | 48% |
| Cc1cccc2nc(-c3cccc(-c4cccc(CN5CCN(c6ccc(C#N)cn6)CC5)c4)c3)[nH]c12.O=C(O)C(F)(F)F | 94% | 34% | 11% |
| CCCc1cc(OC)c(CC2c3cc(O)c(Cl)cc3CCN2C)cc1OC.Cl (configuration not stated) | 100% | 99% | 19% |
| O=C(NC1CCCc2ccccc21)[C@@H]1CCCN1C(=O)c1ccc(O)c(-c2cccc([N+](=O)[O-])c2)c1 (some centres not stated) | 99% | 99% | 0% |
| CC(C)COc1ccc(C(O)C(CN2CCCCC2)c2ccccc2)cc1 (configuration not stated) | 93% | 89% | 11% |
| O=C(NC1CC1)c1ccc(N2CCCC(COc3ccc4c(c3)CCCC4)C2)nc1 (configuration not stated) | 85% | 65% | 0% |
| CCN1CCC(N(Cc2ccc(-c3ccc(C(F)(F)F)cc3)cc2)C(=O)Cn2c(SCc3ccc(F)cc3)nc(=O)c3c2CCC3)CC1.O=C(O)C(O)C(O)C(=O)O | 90% | 96% | 46% |
| Cc1nc(N)nc(N)c1OCCCCOc1ccccc1.Cl.O | 94% | 4% | 62% |
| O=C(/C=C/c1ccc(Cl)c(Cl)c1)NCCCCCN1CC[C@H](NC(=O)/C=C/c2ccccc2)C1 | 93% | 1% | 10% |
| CCc1cc(OC)c(C(=O)NC2CCN(C[C@H](O)c3ccnc4ccc(OC)cc34)CC2)cc1Br | 98% | 56% | 6% |
| Cl.O=C1c2ccccc2CN1CCCN1CCC(Oc2ccc(F)cc2)CC1 | 97% | 1% | 14% |
